Source: PubChem (Paczesny and Yang Labs, IUPUI and University of Michigan)
ST2 IL33 inh: inhibitors of human ST2 (IL1RL1) binding to IL-33; Q01638; AlphaLISA ST2-Fc/biotin-IL-33 interaction, 1 h; inhibition, % for hits at 17 µM; 2.3% of 78,000 active; AID 1259354; in the data active means inhibition above about 30%
Target sequence (Q01638 whole entry, looked up): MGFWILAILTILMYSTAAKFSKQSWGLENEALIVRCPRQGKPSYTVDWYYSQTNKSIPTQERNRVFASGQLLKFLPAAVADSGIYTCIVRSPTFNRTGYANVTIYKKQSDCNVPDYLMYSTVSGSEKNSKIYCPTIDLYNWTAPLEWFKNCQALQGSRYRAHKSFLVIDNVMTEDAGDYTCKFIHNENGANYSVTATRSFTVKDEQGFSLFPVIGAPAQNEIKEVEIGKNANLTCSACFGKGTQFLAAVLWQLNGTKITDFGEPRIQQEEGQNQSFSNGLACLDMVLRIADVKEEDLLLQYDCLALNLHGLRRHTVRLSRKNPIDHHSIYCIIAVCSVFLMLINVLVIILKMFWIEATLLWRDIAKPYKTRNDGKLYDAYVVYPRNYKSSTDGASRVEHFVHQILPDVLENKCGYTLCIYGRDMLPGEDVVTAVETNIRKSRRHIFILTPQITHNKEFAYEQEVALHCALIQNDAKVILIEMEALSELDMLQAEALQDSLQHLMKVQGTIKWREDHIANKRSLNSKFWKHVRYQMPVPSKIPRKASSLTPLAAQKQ
Hits are given with their value; n = inactive. This is one part of a sample in which hits are shown more often than they occur.

SMILES | ST2 IL33 inh
CC(=O)c1ccc(NC(=O)O[C@@H]2CO[C@H]3[C@@H]2OC[C@@H]3NC(=O)NC2CCCCC2)cc1 | n
COc1cccc(/C=C2\N=C(SC)SC2=O)c1OCc1ccccc1 | 40%
COc1ccccc1C(=O)Oc1ccc2ccccc2c1 | n
C[C@@H]1CC[C@@]2(C)C(CO)=CCC[C@@H]2[C@@]1(C)CC/C(=C/C(=O)O)CO | 36%
CC(C)CN(Cc1ccccn1)C(=O)c1coc2c1C(=O)CCC2 | n
CC/C=C\CCO[C@@H]1O[C@H](CO)[C@@H](O)[C@H](O)[C@H]1O | 31.0%
O=c1nc(-c2ccccc2)c2ccccc2[nH]1 | n
COc1ccc(C2C3C(=O)NC(=O)C3ON2c2ccc(Cl)cc2)cc1 (stereo not drawn) | 31%
CC(C)N(C(=O)c1ccc(Br)o1)C(C)C | n
O=[N+]([O-])c1ccc(N2CCCC2)cc1N1CCOCC1 | n
CC(=O)N1c2ccccc2CCc2ccc(NC(=O)c3ccccc3)cc21 | n
CN(C)c1ccc(Nc2c([N+](=O)[O-])cc([N+](=O)[O-])c3cccnc23)cc1 | 95%
CC1Cc2ccccc2N1S(=O)(=O)c1ccc2c(c1)CCN2C(=O)C1CC1 (stereo not drawn) | n
Cc1cc(Br)c2c3c(c(N)c(=O)[nH]c13)-c1ccccc1C2=O | 45%
Cc1ccc2c(c1)c(=O)c(C(=O)N(C)Cc1csc(C)n1)cn2C | n
CCOC(=O)c1cccc(NC(=O)N[C@H]2CO[C@H]3[C@@H]2OC[C@H]3OC(=O)Nc2ccccc2)c1 | n
Cc1ccsc1[C@@H]1CCN(C(=O)c2ccc(-c3ncn[nH]3)cc2)C[C@H]1O | n
COc1cc(NCC2(c3ccccc3)CCN(C)CC2)ncn1 | 31.0%
COc1cccc(/C=C2/SC(=Nc3ccccc3)NC2=O)c1 | n
N=c1c2c(-c3ccccc3)c(-c3ccccc3)oc2ncn1CCCO | n
CCCC1=C(C(=O)OCC)C(c2cccnc2)C(C#N)=C(N)O1 (stereo not drawn) | n
Cc1cccc(C)c1NC(=O)c1cccc(OCc2ccccc2)c1 | n
CC(C)(C)c1ccc(C(=O)N2CCN(c3ccc([N+](=O)[O-])c(NCc4ccco4)c3)CC2)cc1 | 31%
O=C(CN1CCCCCC1)N1CCCc2c1c(=O)oc1ccc(OCc3ccccc3)cc21 | 30%
COCCNC(=O)CSc1nc(-c2cccc(Cl)c2)nc2cc(=O)[nH]n12 | n
SMILES | ST2 IL33 inh
CCC(CN1CCOCC1)NC(=O)C1CCN(c2ccc(-c3cccs3)nn2)CC1 (stereo not drawn) | n
NC(=O)c1ccccc1NC(=O)c1cccc(C(=O)Nc2ccccc2C(N)=O)c1 | 30%
O=C(NCc1ccccc1)[C@@H]1Cc2nc[nH]c2CN1Cc1ccccc1 | n
CCOc1ccc(/C=C(\C#N)c2nc(-c3ccc(OCC)cc3)cs2)cc1 | 33%
NC(=O)c1ccc(NC(=O)c2ccccc2)cc1 | n
Clc1ccc2c(c1)C1CC(c3ccccc3)=NN1CO2 (stereo not drawn) | n
O=C(Nc1cccnc1)c1oc(=O)c2ccccc2c1-c1ccccc1 | n
Cc1cc(C)nc(NC(=O)CCCC(=O)O)c1 | n
COc1ccc(N=Cc2cccc(OC)c2O)c(OC)c1 | n
COc1cc(C(=O)Nc2c(-c3ccccc3)nc3ccccn23)cc(OC)c1OC | n
COc1ccc(/C=C2/C(=O)c3ccc(C(=O)O)cc3C2=O)cc1OC | n
COc1ccccc1C1CC(c2ccccc2)=NN1C(=O)c1ccccc1 (stereo not drawn) | n
CCc1c(C)sc(NC(=O)c2noc3c2CCc2cc(OC)ccc2-3)c1C#N | n
CC(=O)c1ccc(NC(=O)O[C@@H]2CO[C@H]3[C@@H]2OC[C@@H]3NC(=O)Nc2cccc(C#N)c2)cc1 | n
COc1cc(C(=O)Nc2cc(N3CCCS3(=O)=O)ccc2C)cc(OC)c1OC | n
c1cncc(CN(CC2CCN(C3Cc4ccccc4C3)CC2)CC2CCCO2)c1 (stereo not drawn) | n
O=C(CSc1cn(CCNC(=O)c2ccc(F)cc2)c2ccccc12)NC1CCCCC1 | n
COc1ccc2cc3cc(C(=O)N4CCCC(C)C4)oc3nc2c1 (stereo not drawn) | n
CCC(C)NC(=O)c1cn(CC)c2ccc(S(=O)(=O)N(C)C3CCCCC3)cc2c1=O (stereo not drawn) | n
CC(C)c1ccccc1NS(=O)(=O)c1ccc(F)cc1 | n
COc1ccccc1-c1nc(SCC(=O)c2ccc(O)c(O)c2)n[nH]1 | n
Cc1cccc(NC(=O)c2cc3c([nH]c4ccccc43)c(C)n2)c1C | n
O=C1S/C(=C\c2ccccc2F)C(=O)N1CNc1cccc(F)c1 | n
Cc1cnccc1NCCNC(=O)c1cnn2c1CCCC2 | n
CC(=O)Nc1ccc(/C=C/c2ccccc2)cn1 | n
SMILES | ST2 IL33 inh
CCC(C)n1c(=N)c(C(=O)NCc2cccnc2)cc2c(=O)n3ccccc3nc21 (stereo not drawn) | n
O=C(CSc1nnc2c3ccccc3n(CCc3ccccc3)c2n1)N1CCOCC1 | 33.0%
COc1cccc2c1OC1(C)CC2NC(=O)N1c1ccc(Br)cc1 (stereo not drawn) | n
N#C/C(=C\c1cccc(F)c1)c1nc2ccccc2[nH]1 | n
CCc1nc(NCCN(CC)CC)c(C#N)c2c1CCCC2 | n
COc1cccc(NC(=O)CSCc2ccc(Cl)cc2)c1 | n
O=C(O)C1CCN(c2nc(-c3ccc(Br)cc3)cs2)CC1 | n
Cn1c(=O)c2c(ncn2CC(=O)Nc2ccccn2)n(C)c1=O | n
COc1ccc(S(=O)(=O)Nc2ccccc2Br)cc1OC | n
O=C1N=c2ccccc2=C1c1sc(Nc2ccc(Br)cc2)nc1O | 40.0%
CC(C)(C)NC(=O)C1CCCN1S(=O)(=O)c1cccc2nsnc12 (stereo not drawn) | n
O=C(COc1ccc2c3c(c(=O)oc2c1)CCC3)c1ccccc1 | n
COCC(=O)N1CCC2(CC1)CN(CCCc1ccccc1)CCN2C | n
O=C(O)c1cc(-c2cccc3c2OCC3)cc(S(=O)(=O)N2CCCC2)c1 | n
O=C1OC(c2ccccc2)OC(=O)C1=Cc1ccc(-c2cc(C(=O)O)ccc2Cl)o1 (stereo not drawn) | n
COc1ccc(S(=O)(=O)Nc2ccccc2C)cc1 | n
O=C(CSc1nnc2c(n1)[nH]c1ccccc12)NCCc1ccccc1 | n
COCCN1CCCC2(CCN(Cc3cccc(C(F)(F)F)c3)C2)C1=O (stereo not drawn) | n
O=C(O)c1cccc2c1NC(c1cccc(Br)c1)C1C3CCC(C3)C21 (stereo not drawn) | n
CNC(=O)c1cccc(-c2cc(NCc3cccnc3)nc3[nH]ccc23)c1 | n
Cc1cccc(C2=N/C(=C\c3ccc(N(C)C)cc3)C(=O)O2)c1 | 39.0%
Cc1cc(C(=O)Nc2c(C)nn(Cc3ccccc3)c2C)no1 | n
CC(C)CC(C(=O)Nc1cccc(Cl)c1)N1C(=O)c2ccccc2C1=O (stereo not drawn) | n
C[C@H]1[C@@H]2[C@@H](O)C([C@H](C)C(=O)NCCN3CCOCC3)CC[C@@]2(C)CC[C@@H]1NC(=O)C1CCCCC1 (stereo partly drawn) | 32%
CCc1nc(C)c(C(=O)N(Cc2ccccn2)CC2CCCO2)o1 (stereo not drawn) | n
Cc1nn(-c2ccccn2)c2c1C(=O)/C(=C\Nc1ccccc1Cl)CC2 | 31%
